# Measurements published in the supplement of paper PMC6555819.
# Experiments:
# Assay in all cases: PBM binding z-score (relative to random genomic background probes); higher = stronger binding; sequences stand for … in GC…GCGATTGACAGCGTAGAATGAAGG
# [1] = tested on: RARb homodimer (NR concentration 270 nM)
# Summary of the method: (§1)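 Probes were double-stranded and carried 34-nt variable regions with direct-repeat seeds, single-nucleotide variants, half-site ablations and random human genomic background sequences, printed on custom Agilent 4×180K protein-binding microarrays. Arrays were incubated 1 h with ligand-free nuclear receptor dimers in PBS pH 7.4, 2% milk, 0.02% Triton X-100, 1 mM DTT, 0.2 mg/mL BSA and 0.4 mg/ml salmon testes DNA. Antibodies against each partner (one per run) detected binding, and scanned fluorescence was regression-normalized. Binding z-scores use the random background probes as reference.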
# [2] = tested on: RARg:RXRa (NR concentration 270 nM, RXRa partner concentration 90 nM)
# Summary of the method: as §1
# [3] = tested on: RARg homodimer (NR concentration 270 nM)
# Summary of the method: as §1
# [4] = tested on: RXRa DBDmut IVT, anti-RXR (DBD mutation: RXRa K156A/R161A, NR concentration 90 nM)
# Summary of the method: as §1
# [5] = tested on: RXRa homodimer (NR concentration 180 nM)
# Summary of the method: as §1
# [6] = tested on: THRa:RXRa (NR concentration 90 nM, RXRa partner concentration 90 nM)
# Summary of the method: as §1
# [7] = tested on: THRa homodimer (NR concentration 90 nM)
# Summary of the method: as §1
# [8] = tested on: VDR homodimer (NR concentration 270 nM)
# Summary of the method: as §1
Sequence,PBM binding z-score [1],PBM binding z-score [2],PBM binding z-score [3],PBM binding z-score [4],PBM binding z-score [5],PBM binding z-score [6],PBM binding z-score [7],PBM binding z-score [8]
CAAACTAGGTCACGAAAGGTCAAAGACGAATGAC,5.96,7.75,8.37,2.55,8.19,5.15,2.72,3.52
CGAACTAGGTCATTGACAGGACAGTTAATAGTAA,2.42,4.65,4.41,2.52,2.86,2.77,0.893,1.27
ACAGACAGGTGAGTGAAGGTAACTCCGCTGGACG,0.202,0.0663,0.259,-0.475,0.41,1.29,-0.349,-0.537
GCAGACAGGTGAAACGCAGGTGACTCAGGGTGGC,0.561,1.85,0.482,-0.723,0.927,1.56,-0.166,-0.391
AGAACGAGGACAATGAGTTGATAGCACGGGTGGC,0.202,0.444,1.06,1.31,0.454,2.19,1.15,2.33
TCTAGCAGGGCAGAGGGTCACTCAAGAGGTACGG,2.89,3.12,2.36,-0.00739,2.68,1.6,-0.329,0.66
GCATATAGGTATTACAAGGTGAAAGTCCGATTGT,0.63,0.464,0.464,0.414,0.523,3.76,1.14,-0.251
CGTCAAAGTTCAAGGTAACGTAACAGAAAGCAGC,3.92,5.25,5.88,4.03,4.58,3,1.32,3.12
CGTCCAAGGCCAGAGAGGTCAGTGAATGCCGAGT,4.2,3.05,4.27,1.06,2.22,2.77,0.817,2.55
CGACCAAGGTGAACAAGGTCGTTGATTACTATTC,2.12,1.92,1.56,0.907,2.13,3.35,1.68,1.82
GGCACGAGGGCATTCGAGTTGATAGCATGGCGAT,0.614,1.04,1.53,3.11,0.455,3.42,-0.251,3.45
ACTAGCATGCCAAGTTTGGGTCACTCAAACAAAG,1.71,1.43,0.744,-0.167,0.674,2.19,0.882,0.673
TCGAGTAGGTTACCAGTGGGGCATTCAGCTTTCT,0.636,1.06,0.275,0.241,0.437,0.157,-0.534,-0.388
CGTCCAAGGTCAGAGAGGTCAGTTAATGCCGAGT,5.24,6.43,7.24,3.83,5.63,4.39,2.8,6.29
TCTTGTAGCTCAAGCAGGTTAAGAAAGCCTGAGT,-0.116,-0.427,-0.42,0.0335,-0.207,0.103,-1.07,-0.763
CCGACTGGGGCCAGGTTACCATAACGCACAGCCA,0.918,0.349,0.638,-0.672,0.426,0.785,0.378,-0.444
ACTAGCAGGCCCAGTTTGGGTCACTCAAACAAAG,1.42,0.324,0.28,-0.882,0.398,1.72,0.659,-0.243
CTCGTAAGGTCGGTTGAGGTGAGTATACGGATAA,1.99,1.89,2.09,1.26,1.44,5.11,2.39,0.937
AGAGTGAGGTTAAGATCAGGGAAACAGAATACAT,1.46,2.28,1.68,0.869,2.52,2.6,1.3,1.06
ACTATTAGTTGACTTAGCGCAACCGATACGACGC,-0.331,0.0723,0.494,0.553,0.244,-0.258,-0.16,0.12
CCTAGCAAGCCAATCTGGGTCACTCAAGGCTTGA,1.9,0.58,0.537,-0.0119,0.781,2.99,0.441,0.0159
CAAACTAGGTCAAAGATCAAAGTCGAGCCAACCA,2.5,4.93,4.62,1.97,5.28,2.9,0.494,0.479
ATCGAAAGGTCGACGAGGTGAGTATTCACCGTTT,3.13,4.29,4.32,1.13,4.63,3.65,0.672,0.806
GCAATTAGTTGAAAGGGCAACCGAATGATTCTCG,2,1.14,1.24,0.685,1.25,0.471,-0.13,0.159
CCGACTGCGGCAAAGGTTACCATACTCAGTACGA,2.07,1.43,1.07,0.531,2.46,1.33,0.0326,0.183
CGAACTAGGTCATCCAAGACAGTGAATACATTGA,2.81,4.15,4.88,2.42,3.45,2.84,0.947,1.06
AATACAGGGTCACTAGGCCAGAGAAGGTACGAAT,3.45,5.18,4.96,2.58,5.52,3.52,1.18,2.31
CCTCGGAGGACAACAGGAGGTCAGAGATGCCAGA,3.66,3.42,3.31,0.124,1.95,2.83,1.02,1.41
